Source: PubChem BioAssay (Tox21)
Values joined by “and” are separate entries in the source; they are usually repeats but may differ in a detail not shown here. Equal entries are not always repeated. Results filed as inconclusive are left out. More than one record can exist for a structure, and the calls need not agree. Active and inactive are the calls of the source. Unless noted, calls follow the shape of the dose curve; as a rule, active = well fitted curve in the direction sought with a large enough effect in the repeat runs; inconclusive = weak or mixed curves; inactive = no such curve, though single readings can be large; an effect the other way counts as inactive or inconclusive.

Columns and labels:
[1] = qHTS assay to identify small molecule antagonists of the constitutive androstane receptor (CAR) signaling pathway - cell viability counter screen (AID 1224837); also: nearly all actives have a fitted effect of over 45% in size; also: potency is read from the fitted curve at half-maximal effect
Method in brief: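 Counter screen run in HepG2-CYP2B6-hCAR cells: 4 hr settle, compound titration (15 concentrations) with 50 nM CITCO, 23 hr at 37 C/5% CO2, CellTiter-Fluor fluorescence.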

[2] = target: Nuclear receptor subfamily 1 group I member 3 (Homo sapiens) (UniProt Q14994); experiment: qHTS assay to identify small molecule antagonists of the constitutive androstane receptor (CAR) signaling pathway (AID 1224838);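 also: HepG2 cells stably expressing hCAR with CYP2B6 luciferase reporter stimulated by CITCO; nearly all actives have a fitted effect of over 40% in size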
Method in brief: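 Cell line: HepG2 double-stable for hCAR and CYP2B6-2.2kb reporter. Agonist: CITCO, 50 nM final. Compounds: 15 concentrations, 24 h, 37 C. Detection: ONE-Glo luminescence.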

[3] = qHTS assay to identify small molecule antagonists of the estrogen related receptor signaling pathway with the pleiotropic PPARgamma coactivator (PGC) from Tox21 10K library - cell viability counter screen (AID 1224840; active = well fitted cell-killing curve with a large enough effect in the repeat runs, not every such curve was filed as active; also: nearly all actives have a fitted effect of over 40% in size; also: potency is read from the fitted curve at half-maximal effect)
Method in brief: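 Following seeding of 2,000 PGC/ERR cells/well and 6 hours' incubation, test compounds were delivered in DMSO. The plates then sat 17.5 hours at 37 C before a fluorogenic live-cell protease reagent (CellTiter-Fluor) was read after 30 min.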

[4] = qHTS assay to identify small molecule agonists of the hypoxia (HIF-1) signaling pathway (AID 1224846; active = well fitted activation curve with a large enough effect in the signal ratio in the repeat runs, not every such curve was filed as active; the % refers to the signal ratio)
Method in brief: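 A low-serum medium (0.5% dialyzed FBS) holding 2,000 HRE-bla ME-180 cells per well is preincubated for 5 hrs, dosed with compounds by pintool, and kept a further 17 hrs at 37C, 5% CO2 before CCF4-AM FRET detection of beta-lactamase.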

[5] = qHTS assay to identify small molecule agonists of H2AX - cell viability counter screen (AID 1224847; calls by dose curve; also: nearly all actives have a fitted effect of over 30% in size; also: potency is read from the fitted curve at half-maximal effect)
Method in brief: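 Counter-screen for viability: CellTiter-Glo ATP luminescence read after 3 h compound treatment (15-point titration, 0.76% DMSO final) of CHO-K1 cells at 37C, with 30 min room-temperature reagent incubation.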

[6] = qHTS RealTime-Glo MT Cell Viability Assay in HEK293 cells - 32 hour (AID 1224868); also: nearly all actives have a fitted effect of over 50% in size; also: potency is read from the fitted curve at half-maximal effect
Method in brief: (§1)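 Viability tracked continuously by luminescence as live cells reduce a prosubstrate for NanoLuc; HEK293 cells preincubated 5 h, compound-treated at 37 C, and read at 0, 8, 16, 24, 32 and 40 h.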

[7] = qHTS RealTime-Glo MT Cell Viability Assay in HepG2 cells - 40 hour (AID 1224870); also: nearly all actives have a fitted effect of over 50% in size
Method in brief: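 Real-time viability: cells seeded at 600 per well together with NanoLuc and cell-permeant prosubstrate, compounds added after 5 h incubation. Luminescence tracked at 0, 8, 16, 24, 32 and 40 h of exposure.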

[8] = A CellTox Green Cytotoxicity Assay to monitor cytotoxicity in HEK293 cells - 40 hour (AID 1224871); also: nearly all actives have a fitted effect of over 45% in size; also: potency is read from the fitted curve at half-maximal effect
Method in brief: (§2)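 Fluorescence intensity, read at 0, 8, 16, 24, 32 and 40 h of compound treatment, reflected dye binding to DNA of dead HEK293 cells; compounds (23 nL, DMSO) were added 5 h after plating cells with reagent.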

[9] = qHTS RealTime-Glo MT Cell Viability Assay in HEK293 cells - 16 hour (AID 1224872); also: top concentration of the series differs between compounds; nearly all actives have a fitted effect of over 50% in size
Method in brief: as §1

[10] = target: Nuclear receptor subfamily 1 group I member 3 (Homo sapiens) (UniProt Q14994); experiment: qHTS assay to identify small molecule agonists of the constitutive androstane receptor (CAR) signaling pathway (AID 1224839); also: nearly all actives have a fitted effect of over 15% in size; also: potency is read from the fitted curve at half-maximal effect;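 as to activation: HepG2 cells stably carrying human CAR and a CYP2B6 luciferase reporter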
Method in brief: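 Luminescent ONE-Glo read-out after 24 hr, 37 C exposure of double-stable HepG2-CYP2B6-hCAR reporter cells to a 15-point compound series, in the presence of 0.75 uM PK11195 (final).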

[11] = qHTS assay to identify small molecule agonists of the estrogen related receptor signaling pathway with the pleiotropic PPARgamma coactivator (PGC) from Tox21 10K library (AID 1224842); also: nearly all actives have a fitted effect of over 15% in size; also: potency is read from the fitted curve at half-maximal effect
Method in brief: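 Luminescence from One-Glo (30 min, room temperature) measured after PGC/ERR cells had 18 h at 37 C with pinned compound (23 nL in DMSO). Cells had been seeded at 2,000 per well and pre-incubated 6 h.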

[12] = qHTS assay to identify small molecule agonists of the hypoxia (HIF-1) signaling pathway - cell viability counter screen (AID 1224844; calls by dose curve; also: nearly all actives have a fitted effect of over 50% in size)
Method in brief: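 Cells (HRE-bla ME-180, 2,000 per well) sat 5 hrs at 37C, got compound for 17 hrs, were read for CCF4-AM FRET, and were finally lysed with CellTiter-Glo for a 30 min room-temperature luminescence read.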

[13] = qHTS assay to identify small molecule antagonists of the estrogen related receptor (ERR) signaling pathway from Tox21 library (AID 1224848); also: nearly all actives have a fitted effect of over 50% in size; also: potency is read from the fitted curve at half-maximal effect
Method in brief: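 Antagonist-mode screen of the Tox21 10K library in an NTP-provided ERR reporter cell line; 18 h compound exposure at 37 C, luminescence measured with ONE-Glo.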

[14] = qHTS assay to identify small molecule agonists of the estrogen related receptor (ERR) signaling pathway from Tox21 library (AID 1224849; calls by dose curve; also: nearly all actives have a fitted effect of over 15% in size); details: ERR reporter cell line, ONE-Glo luciferase, 18 h
Method in brief: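 Screening used an NTP-provided ERR luciferase cell line. Compounds in DMSO were added 6 h after seeding and left 18 h at 37 C before a 30 min ONE-Glo step and luminescence reading.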

[15] = qHTS RealTime-Glo MT Cell Viability Assay in HepG2 cells - 24 hour (AID 1224867); also: nearly all actives have a fitted effect of over 50% in size
Method in brief: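 Viability was tracked continuously by NanoLuc luminescence from prosubstrate reduced by living HepG2 cells, at successive time points over 40 h of compound exposure. Cells with reagent were preincubated 5 h at 37 °C before compound addition.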

[16] = qHTS assay to identify small molecule antagonists of the estrogen related receptor signaling pathway with the pleiotropic PPARgamma coactivator (PGC) from Tox21 10K library (AID 1224841; call rule not given here; also: potency is read from the fitted curve at half-maximal effect)
Method in brief: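 qHTS antagonist format: PGC/ERR cells, 2k/well, compound in DMSO by pin transfer after 6 h attachment, 18 h treatment at 37 C, One-Glo luminescence read at 30 min.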

[17] = target: Thyrotropin receptor (Homo sapiens) (UniProt P16473); experiment: qHTS assay to identify small molecule agonists of the thyroid stimulating hormone receptor (TSHR) signaling pathway (AID 1224843; calls by dose curve; also: nearly all actives have a fitted effect of over 45% in size; also: potency is read from the fitted curve at half-maximal effect)
Method in brief: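 Screening of the Tox21 10K collection used HEK293 cells engineered with TSHR at 800 cells per well. After a 30-min room-temperature compound exposure, HTRF cAMP reagents were added and fluorescence recorded 1 h later.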

[18] = qHTS assay to identify small molecule agonists of H2AX (AID 1224845; active = well fitted activation curve with a large enough effect in the signal ratio in the repeat runs, not every such curve was filed as active; the % refers to the signal ratio)
Method in brief: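 Phospho-H2AX Ser139 measured by HTRF (ex 320 nm; em 665 and 620 nm) after 24 hr antibody incubation. Compounds, 15 concentrations, 0.76% DMSO, were applied to CHO-K1 cells for 3hr at 37C before lysis.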

[19] = A CellTox Green Cytotoxicity Assay to monitor cytotoxicity in HEK293 cells - 0 hour (AID 1224869); also: nearly all actives have a fitted effect of over 50% in size
Method in brief: as §2
% is scaled to controls: 0 for no effect and ±100 for the full control effect.

Thyrotropin receptor (Homo sapiens), sequence (P16473 whole entry, looked up): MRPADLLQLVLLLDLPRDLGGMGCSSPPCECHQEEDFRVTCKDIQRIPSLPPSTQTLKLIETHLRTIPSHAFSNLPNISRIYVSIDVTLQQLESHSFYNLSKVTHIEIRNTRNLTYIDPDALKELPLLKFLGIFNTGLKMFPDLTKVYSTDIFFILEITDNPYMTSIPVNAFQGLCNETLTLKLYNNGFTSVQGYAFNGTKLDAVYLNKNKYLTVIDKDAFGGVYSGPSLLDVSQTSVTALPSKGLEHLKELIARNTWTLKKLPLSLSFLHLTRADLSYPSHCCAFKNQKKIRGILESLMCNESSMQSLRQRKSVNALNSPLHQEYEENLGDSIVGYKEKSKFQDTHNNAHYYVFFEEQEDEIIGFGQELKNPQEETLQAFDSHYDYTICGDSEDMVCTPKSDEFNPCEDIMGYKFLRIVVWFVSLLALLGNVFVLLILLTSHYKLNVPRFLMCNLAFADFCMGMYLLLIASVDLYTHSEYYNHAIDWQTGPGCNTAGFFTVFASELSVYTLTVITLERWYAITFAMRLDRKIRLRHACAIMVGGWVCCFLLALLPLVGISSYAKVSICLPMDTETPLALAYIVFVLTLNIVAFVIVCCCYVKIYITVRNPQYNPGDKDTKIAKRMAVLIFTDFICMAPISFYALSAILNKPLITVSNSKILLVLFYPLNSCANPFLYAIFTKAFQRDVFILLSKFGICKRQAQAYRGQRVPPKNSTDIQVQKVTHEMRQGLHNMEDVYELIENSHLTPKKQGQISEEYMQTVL
Nuclear receptor subfamily 1 group I member 3 (Homo sapiens), sequence (Q14994 whole entry, looked up): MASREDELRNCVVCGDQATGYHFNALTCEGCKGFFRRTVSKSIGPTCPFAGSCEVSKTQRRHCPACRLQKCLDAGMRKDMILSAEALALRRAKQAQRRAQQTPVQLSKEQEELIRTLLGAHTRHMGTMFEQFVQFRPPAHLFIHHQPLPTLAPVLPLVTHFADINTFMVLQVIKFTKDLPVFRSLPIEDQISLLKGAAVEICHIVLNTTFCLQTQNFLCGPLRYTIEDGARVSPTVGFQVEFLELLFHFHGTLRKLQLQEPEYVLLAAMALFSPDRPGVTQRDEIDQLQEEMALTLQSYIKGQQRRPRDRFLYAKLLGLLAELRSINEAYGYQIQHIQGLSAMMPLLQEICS

C=CCCC(=O)/C=C/C1C(C)=CCCC1(C)C (stereo not drawn)
inactive: Potency [1] | Potency [2] | Potency [3] | Potency [4] | Potency [6] | Potency [7] | Potency [9]
active: Potency [5] 89.8 µM | Potency [8] 24.5 µM

C#C[C@]1(O)CC[C@H]2[C@@H]3[C@H](C)CC4=C(CCC(=O)C4)[C@H]3CC[C@@]21C
active: Potency [13] 23.7 µM
inactive: Potency [1] | Potency [2] | Potency [10] | Potency [3] | Potency [11] | Potency [12] | Potency [4] | activity change, positive = activation ([14]; at 42.5 µM (top of the series)) -32.4% | Potency [15] | Potency [6] | Potency [7] | Potency [8]

Cc1c2ccccc2c(C)c2c1ccc1ccccc12
inactive: Potency [2] | Potency [12] | Potency [18] | Potency [5] | activity change, positive = activation ([14]; at 92.4 µM (top of the series)) -83.3% and -76.1% | Potency [15] | Potency [19] | Potency [7]
active: Potency [1] 54.5 µM | Potency [10] 5.39 µM and 9.69 µM | Potency [3] 53.9 µM and 27.3 µM | Potency [16] 34.4 µM | Potency [17] 27 µM and 24.3 µM | Potency [13] 30.3 µM and 61.1 µM | Potency [6] 43.2 µM and 24.5 µM | Potency [8] 43.6 µM
24.1 µM (active) and inactive: Potency [11]

O=S(=O)(O)c1ccc(Nc2nc(Nc3ccc(/C=C/c4ccc(Nc5nc(Nc6ccc(S(=O)(=O)O)cc6)nc(N(CCO)CCO)n5)cc4S(=O)(=O)O)c(S(=O)(=O)O)c3)nc(N(CCO)CCO)n2)cc1
inactive: Potency [1] | Potency [3] | Potency [16] | Potency [17] | Potency [12] | Potency [5] | Potency [13] | activity change, positive = activation ([14]; at 42.5 µM (top of the series)) 7.49% | Potency [15] | Potency [6] | Potency [19] | Potency [7] | Potency [8] | Potency [9]
